Measurements: PubChem BioAssay (EPA / NIEHS)
Active and inactive are the calls of the source. How the source made its calls: active means hit-call score of the fitted dose curve at least 0.9, where 1 is the maximum; inactive means score below 0.9.

Legend:
Conditions in all cases: mRNA level, 48 h; actives raise or lower the signal
MYC, MYC (gene 4609) = assay: LTEA_HepaRG_MYC: Life Technologies and Expression Analysis (LTEA) Assay for MYC using HepaRG (AID 2283518)
How it was run: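 qRT-PCR read-out of MYC transcript (Fluidigm TaqMan, housekeeping-normalized) after 48 h chemical exposure of HepaRG cells; eight concentrations, top 100 uM, half-log steps. Bidirectional curve fitting against 0.5% DMSO vehicle baseline.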

[1] = read-out: matrix metalloproteinase-3 (MMP3), MMP3 (gene 4314); assay: LTEA_HepaRG_MMP3: Life Technologies and Expression Analysis (LTEA) Assay for matrix metalloproteinase-3 (MMP3) using HepaRG (AID 2283519)
How it was run: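 HepaRG cells (~100,000/well) in serum-free induction medium were dosed in duplicate for 48 h with an 8-point half-log series from 100 uM, 0.5% DMSO. MMP3 mRNA was quantified by Fluidigm TaqMan qRT-PCR, normalized to three housekeeping genes.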

[2] = read-out: Paternally Expressed 10 (PEG10), PEG10 (gene 23089); assay: LTEA_HepaRG_PEG10: Life Technologies and Expression Analysis (LTEA) Assay for Paternally Expressed 10 (PEG10) using HepaRG (AID 2283520)
How it was run: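 HepaRG, 48 h post-plating → serum-free induction medium → 48 h chemical exposure (duplicate, 8-pt, max 100 uM, half-log, 0.5% DMSO) → lysis in RLT → TaqMan qRT-PCR for PEG10, ACTB/GAPDH/POLR2A normalisation.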

[3] = read-out: Nuclear factor NF-kappa-B p105 subunit (Homo sapiens) (UniProt P19838); assay: LTEA_HepaRG_NFKB1: Life Technologies and Expression Analysis (LTEA) Assay for Nuclear Factor Kappa B Subunit 1 (NFKB1) using HepaRG (AID 2283521)
How it was run: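 HepaRG, 48 h exposure; 8-pt half-log series from 100 uM in 0.5% DMSO; duplicates. Readout: NFKB1 mRNA by qRT-PCR (Fluidigm arrays), housekeeping-normalized. Gain/loss fit vs DMSO baseline.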

[4] = read-out: Protein phosphatase 2A (PPP2R4), PTPA (gene 5524); assay: LTEA_HepaRG_PPP2R4: Life Technologies and Expression Analysis (LTEA) Assay for Protein phosphatase 2A (PPP2R4) using HepaRG (AID 2283522)
How it was run: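 Readout is PPP2R4 transcript level by microfluidic qRT-PCR after 48 h chemical treatment of human HepaRG liver cells. Concentrations spanned 100 uM downward in half-log steps; gain or loss of signal was fitted relative to DMSO.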

[5] = read-out: Phosphatase and tensin (PTEN), PTEN (gene 5728); assay: LTEA_HepaRG_PTEN: Life Technologies and Expression Analysis (LTEA) Assay for Phosphatase and tensin (PTEN) using HepaRG (AID 2283523)
How it was run: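 HepaRG cells, 48 h after plating, exposed in duplicate for 48 h in serum-free induction medium to 8 half-log concentrations up to 100 uM (0.5% DMSO). PTEN mRNA by qRT-PCR, normalized to ACTB, GAPDH, POLR2A; bidirectional fit versus DMSO.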

[6] = read-out: solute carrier (SLC22A1), SLC22A1 (gene 6580); assay: LTEA_HepaRG_SLC22A1: Life Technologies and Expression Analysis (LTEA) Assay for solute carrier (SLC22A1) using HepaRG (AID 2283524)
How it was run: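 Differentiated human HepaRG cells in serum-free induction medium, exposed 48 h in duplicate to 8-point half-log series from 100 µM top in 0.5% DMSO. SLC22A1 mRNA by TaqMan qRT-PCR normalized to ACTB, GAPDH, POLR2A; bidirectional fit versus DMSO.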

[7] = read-out: Pyruvate Dehydrogenase Kinase 4 (PDK4), PDK4 (gene 5166); assay: LTEA_HepaRG_PDK4: Life Technologies and Expression Analysis (LTEA) Assay for Pyruvate Dehydrogenase Kinase 4 (PDK4) using HepaRG (AID 2283525)
How it was run: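 HepaRG cells plated 48 h, then switched to serum-free induction medium and exposed in duplicate for 48 h to 8 half-log concentrations from 100 uM in 0.5% DMSO. PDK4 mRNA measured by qRT-PCR, normalized to ACTB, GAPDH and POLR2A; bidirectional fit versus DMSO.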

[8] = read-out: Nuclear factor erythroid 2-related factor 2 (Homo sapiens) (UniProt Q16236); assay: LTEA_HepaRG_NFE2L2: Life Technologies and Expression Analysis (LTEA) Assay for Nuclear factor erythroid 2-related factor 2 (NFE2L2) Transcription Factor using HepaRG (AID 2283527)
How it was run: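 Differentiated human HepaRG cells, serum-free induction medium, exposed 48 h in duplicate to eight half-log concentrations up to 100 uM in 0.5% DMSO. NFE2L2 mRNA by Fluidigm TaqMan qRT-PCR, normalised to ACTB, GAPDH, POLR2A; bidirectional change versus DMSO.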

[9] = read-out: succinate dehydrogenase complex iron sulfur subunit B (SDHB), SDHB (gene 6390); assay: LTEA_HepaRG_SDHB: Life Technologies and Expression Analysis (LTEA) Assay for succinate dehydrogenase complex iron sulfur subunit B (SDHB) using HepaRG (AID 2283528)
How it was run: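 Readout is SDHB transcript level by qRT-PCR, normalised to three housekeeping genes and fitted bidirectionally against 0.5% DMSO vehicle. Human HepaRG cells were treated for 48 h at up to 100 uM.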

[10] = read-out: Signal transducer and activator of transcription 3 (Homo sapiens) (UniProt P40763); assay: LTEA_HepaRG_STAT3: Life Technologies and Expression Analysis (LTEA) Assay for Signal transducer and activator of transcription (STAT3) using HepaRG (AID 2283529)
How it was run: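 Differentiated HepaRG cells, serum-free induction medium, dosed 48 h in duplicate, 8 half-log concentrations from 100 uM in 0.5% DMSO. STAT3 mRNA by qRT-PCR, normalised to ACTB, GAPDH, POLR2A; bidirectional fit versus DMSO.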

[11] = read-out: sulfotransferase 2A1 (SULT2A1), SULT2A1 (gene 6822); assay: LTEA_HepaRG_SULT2A1: Life Technologies and Expression Analysis (LTEA) Assay for sulfotransferase 2A1 (SULT2A1) using HepaRG (AID 2283531)
How it was run: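 HepaRG, 48 h chemical exposure, 8-pt half-log curve from 100 uM in 0.5% DMSO, duplicates. Readout: TaqMan qRT-PCR of SULT2A1 mRNA, housekeeping-normalized. Bidirectional fit vs DMSO baseline.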

[12] = read-out: Transforming Growth Factor (TGFA), TGFA (gene 7039); assay: LTEA_HepaRG_TGFA: Life Technologies and Expression Analysis (LTEA) Assay for Transforming Growth Factor (TGFA) using HepaRG (AID 2283532)
How it was run: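 Differentiated HepaRG cells exposed 48 hours in serum-free induction medium, 0.5% DMSO vehicle, 8-point half-log series from 100 uM, in duplicate. TGFA mRNA by TaqMan qRT-PCR, normalised to ACTB, GAPDH, POLR2A; bidirectional fit versus DMSO.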

[13] = read-out: Transforming Growth Factor (TGFB1), TGFB1 (gene 7040); assay: LTEA_HepaRG_TGFB1: Life Technologies and Expression Analysis (LTEA) Assay for Transforming Growth Factor (TGFB1) Transporter using HepaRG (AID 2283533)
How it was run: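 qRT-PCR readout of TGFB1 transcript in HepaRG lysates, normalized to three housekeeping genes; gain or loss of signal fitted relative to 0.5% DMSO vehicle. Exposure: 48 h, 8-point curve from 100 uM, duplicate wells.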

TIMP1, TIMP1 (gene 7076) = assay: LTEA_HepaRG_TIMP1: Life Technologies and Expression Analysis (LTEA) Assay for TIMP1 using HepaRG (AID 2283534)
How it was run: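 HepaRG, 48 h exposure, 8-pt half-log series from 100 uM in 0.5% DMSO, duplicates; TIMP1 transcript by Fluidigm qRT-PCR, housekeeping-normalized; bidirectional curve fit vs DMSO baseline.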

[14] = read-out: Tumor necrosis factor receptor 1 (TNFRSF1A), TNFRSF1A (gene 7132); assay: LTEA_HepaRG_TNFRSF1A: Life Technologies and Expression Analysis (LTEA) Assay for Tumor necrosis factor receptor 1 (TNFRSF1A) using HepaRG (AID 2283535)
How it was run: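 HepaRG, 48 h plating then 48 h chemical exposure, serum-free induction media; 8-pt CRC from 100 uM, half-log, 0.5% DMSO vehicle, duplicates. Readout: TaqMan qRT-PCR (Fluidigm), housekeeping-gene normalized; bidirectional fit vs DMSO.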

[15] = read-out: Thyroid Hormone Responsive (THRSP), THRSP (gene 7069); assay: LTEA_HepaRG_THRSP: Life Technologies and Expression Analysis (LTEA) Assay for Thyroid Hormone Responsive (THRSP) using HepaRG (AID 2283536)
How it was run: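 Differentiated HepaRG cells treated 48 h in serum-free induction medium with 8 half-log concentrations up to 100 uM (0.5% DMSO), duplicates. THRSP mRNA by TaqMan qRT-PCR normalised to ACTB, GAPDH, POLR2A; bidirectional fit versus DMSO.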

[16] = read-out: Cellular tumor antigen p53 (Homo sapiens) (UniProt P04637); assay: LTEA_HepaRG_TP53: Life Technologies and Expression Analysis (LTEA) Assay for Tumor Protein P53 (TP53) using HepaRG (AID 2283537)
How it was run: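 Read-out is TP53 transcript level by microfluidic qRT-PCR, normalised to three housekeeping genes and fitted bidirectionally against DMSO. Human HepaRG cells received compounds for 48 h, highest concentration 100 uM.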

[17] = read-out: NAD(P)H dehydrogenase [quinone] 1 (NQO1), NQO1 (gene 1728); assay: LTEA_HepaRG_NQO1: Life Technologies and Expression Analysis (LTEA) Assay for NAD(P)H dehydrogenase [quinone] 1 (NQO1) using HepaRG (AID 2283526)
How it was run: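 HepaRG, 48 h post-plating → serum-free induction medium → test chemical 48 h (duplicate, 100 uM top, half-log x8, 0.5% DMSO) → RNA isolation → qRT-PCR, ACTB/GAPDH/POLR2A normalization; bidirectional curve fit vs DMSO baseline.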

[18] = read-out: solute carrier (SLCO1B1), SLCO1B1 (gene 10599); assay: LTEA_HepaRG_SLCO1B1: Life Technologies and Expression Analysis (LTEA) Assay for solute carrier (SLCO1B1) using HepaRG (AID 2283530)
How it was run: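 SLCO1B1 transcript read by qRT-PCR (Fluidigm arrays), normalized to three housekeeping genes, after 48 h chemical exposure of HepaRG cells; bidirectional concentration-response fitting versus 0.5% DMSO baseline. Eight-point half-log series, maximum 100 uM.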

Measured: AC50

Chain of Signal transducer and activator of transcription 3 (Homo sapiens) (P40763 whole entry, looked up): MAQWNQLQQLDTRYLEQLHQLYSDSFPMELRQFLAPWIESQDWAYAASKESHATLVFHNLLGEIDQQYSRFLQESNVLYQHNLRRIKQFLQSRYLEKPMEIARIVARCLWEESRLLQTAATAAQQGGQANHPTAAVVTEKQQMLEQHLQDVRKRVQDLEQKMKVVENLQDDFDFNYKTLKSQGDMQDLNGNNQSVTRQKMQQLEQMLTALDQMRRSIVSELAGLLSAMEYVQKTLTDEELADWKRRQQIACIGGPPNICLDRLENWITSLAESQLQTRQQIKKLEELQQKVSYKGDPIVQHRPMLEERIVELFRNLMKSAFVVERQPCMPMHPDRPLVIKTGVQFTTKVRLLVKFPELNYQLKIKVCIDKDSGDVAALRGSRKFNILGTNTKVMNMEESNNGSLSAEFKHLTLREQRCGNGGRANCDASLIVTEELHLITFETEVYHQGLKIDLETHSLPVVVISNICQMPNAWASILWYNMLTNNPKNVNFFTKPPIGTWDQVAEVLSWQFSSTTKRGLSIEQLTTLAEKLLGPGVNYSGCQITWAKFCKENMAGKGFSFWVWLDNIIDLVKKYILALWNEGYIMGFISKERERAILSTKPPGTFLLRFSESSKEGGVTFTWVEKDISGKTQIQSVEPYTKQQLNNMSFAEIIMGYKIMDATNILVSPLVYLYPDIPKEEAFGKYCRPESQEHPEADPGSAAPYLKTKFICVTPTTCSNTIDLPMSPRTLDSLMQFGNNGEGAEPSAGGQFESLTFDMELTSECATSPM
Chain of Nuclear factor NF-kappa-B p105 subunit (Homo sapiens) (P19838 whole entry, looked up): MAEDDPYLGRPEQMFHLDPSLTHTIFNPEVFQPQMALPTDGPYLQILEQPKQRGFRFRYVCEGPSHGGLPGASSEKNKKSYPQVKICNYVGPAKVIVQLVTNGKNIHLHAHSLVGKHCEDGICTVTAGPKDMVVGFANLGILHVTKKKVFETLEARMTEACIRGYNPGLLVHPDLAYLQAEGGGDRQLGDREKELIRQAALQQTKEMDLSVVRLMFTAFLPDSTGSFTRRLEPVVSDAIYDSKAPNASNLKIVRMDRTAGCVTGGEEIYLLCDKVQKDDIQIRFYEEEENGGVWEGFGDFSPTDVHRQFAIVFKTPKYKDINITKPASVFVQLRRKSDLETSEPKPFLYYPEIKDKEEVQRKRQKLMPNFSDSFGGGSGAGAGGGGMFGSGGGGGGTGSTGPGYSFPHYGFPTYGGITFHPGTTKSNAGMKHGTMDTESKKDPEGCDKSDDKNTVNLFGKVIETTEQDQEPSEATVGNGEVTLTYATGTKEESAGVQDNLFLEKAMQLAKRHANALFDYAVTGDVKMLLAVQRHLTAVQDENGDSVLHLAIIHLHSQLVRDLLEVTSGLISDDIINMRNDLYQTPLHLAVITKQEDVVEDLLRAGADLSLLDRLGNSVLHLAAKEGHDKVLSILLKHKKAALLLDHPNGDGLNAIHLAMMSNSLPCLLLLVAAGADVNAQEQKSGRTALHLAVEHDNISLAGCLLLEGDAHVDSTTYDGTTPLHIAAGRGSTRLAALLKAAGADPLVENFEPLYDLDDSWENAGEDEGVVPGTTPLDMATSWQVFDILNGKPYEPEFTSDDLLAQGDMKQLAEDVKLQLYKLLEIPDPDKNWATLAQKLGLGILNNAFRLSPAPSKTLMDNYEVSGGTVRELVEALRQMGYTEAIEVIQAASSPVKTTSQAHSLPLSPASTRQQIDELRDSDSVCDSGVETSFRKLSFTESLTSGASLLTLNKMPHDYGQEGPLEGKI
Chain of Cellular tumor antigen p53 (Homo sapiens) (P04637 whole entry, looked up): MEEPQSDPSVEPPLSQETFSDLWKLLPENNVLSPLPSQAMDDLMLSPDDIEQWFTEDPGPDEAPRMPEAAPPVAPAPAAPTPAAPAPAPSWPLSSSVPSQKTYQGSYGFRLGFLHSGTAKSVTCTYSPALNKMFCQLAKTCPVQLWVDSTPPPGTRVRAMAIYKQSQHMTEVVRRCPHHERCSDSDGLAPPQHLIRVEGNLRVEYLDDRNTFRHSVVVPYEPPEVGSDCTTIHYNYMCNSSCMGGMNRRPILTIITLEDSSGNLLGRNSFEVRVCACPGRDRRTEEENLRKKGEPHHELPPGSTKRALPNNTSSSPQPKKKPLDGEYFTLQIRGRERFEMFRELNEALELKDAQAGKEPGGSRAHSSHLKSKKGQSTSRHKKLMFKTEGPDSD
Chain of Nuclear factor erythroid 2-related factor 2 (Homo sapiens) (Q16236 whole entry, looked up): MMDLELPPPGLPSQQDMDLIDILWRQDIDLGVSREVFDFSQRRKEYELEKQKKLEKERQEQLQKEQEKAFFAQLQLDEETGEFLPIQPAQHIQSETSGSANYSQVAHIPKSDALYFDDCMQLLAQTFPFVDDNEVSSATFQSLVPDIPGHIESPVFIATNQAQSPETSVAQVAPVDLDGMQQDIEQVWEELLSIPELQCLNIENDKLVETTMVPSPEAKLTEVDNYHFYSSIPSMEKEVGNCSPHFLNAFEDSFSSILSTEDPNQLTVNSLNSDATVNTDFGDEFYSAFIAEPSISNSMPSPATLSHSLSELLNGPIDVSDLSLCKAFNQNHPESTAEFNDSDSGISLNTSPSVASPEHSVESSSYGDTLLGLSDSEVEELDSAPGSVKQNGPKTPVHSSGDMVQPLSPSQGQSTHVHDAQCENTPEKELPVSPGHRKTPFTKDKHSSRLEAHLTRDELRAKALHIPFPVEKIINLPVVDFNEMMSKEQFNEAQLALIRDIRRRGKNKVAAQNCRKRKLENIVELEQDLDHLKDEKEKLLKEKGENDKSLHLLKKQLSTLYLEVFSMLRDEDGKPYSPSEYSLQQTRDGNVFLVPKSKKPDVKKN

Cc1cc(CCN2CCN(c3nsc4ccccc34)CC2)cc2c1NC(=O)CC2(C)C
active: MYC, MYC (gene 4609) 87.1 µM | [6] 84.8 µM | [7] 4.39 µM | [8] 50 µM | [11] 85.8 µM | [13] 35.4 µM | [15] 82 µM | [16] 80.4 µM
not listed: [17] | [18]
inactive: all other assays above

O=C(OCCOCCOC(=O)c1ccccc1)c1ccccc1
not listed: [12] | [13] | [18]
inactive: all other assays above

CC1=C(/C=C/C(C)=C/C=C/C(C)=C/C(=O)O)C(C)(C)CCC1
inactive: [3] | [4] | [5] | [10] | TIMP1, TIMP1 (gene 7076) | [14] | [15] | [16]
active: MYC, MYC (gene 4609) 22.7 µM | [1] 18 µM | [2] 9 µM | [6] 22.9 µM | [7] 33.8 µM | [8] 20.4 µM | [9] 1.09 µM | [18] 11.5 µM | [11] 0.812 µM

CN1CCN(c2ccccc2/C=C2\SCCN(c3ccc(Cl)c(Cl)c3)C2=O)CC1
active: [1] 87.1 µM | [2] 14 µM | [6] 93.8 µM | [17] 81.3 µM | [8] 79.5 µM | [11] 93.2 µM | [14] 95.5 µM
not listed: [12] | [13]
inactive: all other assays above

ClC1=C(Cl)C(Cl)(Cl)C(Cl)=C1Cl
not listed: [12] | [13] | [18]
inactive: all other assays above

COc1ccc([N+](=O)[O-])cc1N
active: [15] 9.92 µM
not listed: [13] | [17] | [18]
inactive: all other assays above

CC#C[C@]1(O)CC[C@H]2[C@@H]3CCC4=CC(=O)CCC4=C3[C@@H](c3ccc(N(C)C)cc3)C[C@@]21C
inactive: [1] | [2] | [5] | [17] | [10] | [14]
active: MYC, MYC (gene 4609) 50 µM | [3] 50 µM | [4] 13.8 µM | [6] 25.2 µM | [7] 0.504 µM | [8] 50 µM | [9] 26.2 µM | [18] 84.2 µM | [11] 57.4 µM | [12] 44.9 µM | TIMP1, TIMP1 (gene 7076) 83.9 µM | [15] 11.3 µM | [16] 20.4 µM
